Assay outcomes (PubChem)
Sampled rows, rich in hits. Any-hit rate of the full collection: about 1.1%.
PrPC surface inh: inhibitors of human cell surface prion protein PrPC, primary screen, cell-based, TR-FRET | 0.43% of 370,000 active | Major prion protein (Homo sapiens), P04156 | AID 720596, 2013 | inhibition, % at 13.8 µM | TR-FRET read-out; in the data active means inhibition above about 24%
BJeLR lethal: MLPCN primary cell-based screen for lethality selective to Ras in HRASV12 cells | BJeLR (HRASV12) viability, CellTiter-Glo ATP luminescence, 48 h | 0.17% of 300,000 active | inhibition, % (concentration not given with the values) | AID 1554, 2009; in the data active means inhibition above about 50%
PrP UTR inh: inhibition of PrP 5' UTR reporter expression; cell-based PrP 5' UTR mRNA reporter, plate reader; inhibition, % (test concentration not listed); 0.35% of 340,000 active; AID 488862, 2010; in the data active means inhibition above about 52%
MazEF act: activators of E. coli MazEF toxin-antitoxin RNase, primary screen, biochemical, fluorescence, uHTS; FAM/BHQ RNA-DNA oligo cleavage fluorescence, 5 h; 0.32% of 350,000 active; Endoribonuclease toxin MazF (Escherichia coli (strain K12)), P0AE70; activation, % at 20 µM; AID 504720, 2011; in the data active means activation above about 50%
PrPC TRFRET cf: confirmation of inhibitors of cell surface human prion protein, confirmation, cell-based, TR-FRET; inhibition, % at 13.8 µM; cell surface PrPC level; shares compounds with PrPC surface inh; AID 743200, 2013; 65% of 1,500 active; in the data active means inhibition above about 25%
LD9 tox: cytotoxicity in LD9 cells, cytotoxicity control for cell surface PrPc inhibitor project, cell-based, luminescence, high throughput; shares compounds with PrPC surface inh; luminescence viability; inhibition, % at 13.8 µM; 29% of 1,500 active; in the data active means inhibition above about 9.5%
Of the large screens only hits and unclear results are named; the others gave an inactive call (follow-up assays come after a bar, where shown).

COc1ccc(NC(=O)C2CCCN(S(=O)(=O)c3ccc4c(c3)CCCN4C(C)=O)C2)cc1 (stereo not drawn)	none
Nc1ncnc2c1ncn2C1O[C@H](CO)[C@@H](O)[C@@H]1O (stereo partly drawn)	none (no result: BJeLR lethal)
Cc1nn(Cc2ccccc2)c2sc(C(=O)NCc3cccnc3)cc12	PrPC surface inh 24.5 | PrPC TRFRET cf inactive | LD9 tox inactive
C[C@H]1C[C@@H](C)C(=O)[C@@H]([C@H](O)CC2CC(=O)NC(=O)C2)C1	PrPC surface inh 89.2 | PrPC TRFRET cf 97.7 | LD9 tox 31.7
COC(=O)[C@H](C(C)C)N(CCc1cn(CC2CCCCC2)nn1)S(=O)(=O)c1ccc(F)cc1Br	none (no result: BJeLR lethal, PrP UTR inh, MazEF act)
CCOC(=O)C1Oc2ccccc2C(C(=O)OC)=C1C(=O)OC (stereo not drawn)	none (no result: PrPC surface inh, BJeLR lethal)
CC(=O)N1c2ccc(S(=O)(=O)N3CCCC(C(=O)Nc4cc(C)cc(C)c4)C3)cc2CC1C (stereo not drawn)	PrPC surface inh 35.5 | PrPC TRFRET cf 57.9 | LD9 tox inactive
O=C(O)c1cc(-c2cccnc2)nc2ccc(Br)cc12	PrPC surface inh 44.8 (no result: BJeLR lethal) | PrPC TRFRET cf 61.2 | LD9 tox inactive
Cc1cc2cc(CNC(=S)Nc3ccc(OC(F)(F)F)cc3)ccc2n1C	PrPC surface inh 27.1 | PrPC TRFRET cf 33.8 | LD9 tox inactive
O=C(N/N=C/c1ccc(O)cc1O)c1ccc(NC(=O)C2CCCCC2)cc1	PrPC surface inh 34.2 | PrPC TRFRET cf 36.8 | LD9 tox inactive
Cc1cccc(NC(=S)NCc2ccc3c(c2)cc(C)n3C)c1C	PrPC surface inh 27.9 | PrPC TRFRET cf inactive | LD9 tox inactive
Cc1ccc2c(Cl)c(C(=O)NCc3cccnc3)sc2c1	PrPC surface inh 28.8 | PrPC TRFRET cf 43.0 | LD9 tox inactive
O=C(C(=O)N1CCC(CNC(=O)C2COc3ccccc3O2)CC1)c1cc2ccccc2o1 (stereo not drawn)	none (no result: BJeLR lethal, PrP UTR inh, MazEF act)
Cc1ccc(S(=O)(=O)N2CCCc3nc(-c4ccccc4)ccc32)cc1	none (no result: BJeLR lethal, PrP UTR inh, MazEF act)
COC(=O)C1=C(C)N(C)C(=NCc2ccccc2)NC1c1ccccc1 (stereo not drawn)	none (no result: BJeLR lethal, PrP UTR inh, MazEF act)
COP(=O)(O)[C@@H](CC(C)C)NC(=O)OCc1ccccc1	none (no result: BJeLR lethal, PrP UTR inh, MazEF act)
COc1ccc(-c2ccc(-c3noc(-c4ccccc4C)n3)c(OC)n2)cc1	none
CSc1ncccc1C(=O)Nc1nc(C(C)(C)C)cs1	PrPC surface inh 27 | PrPC TRFRET cf 27 | LD9 tox inactive
COc1ccccc1-n1c(Cc2cccc3ccccc23)nnc1SCC(=O)O	none (no result: BJeLR lethal, PrP UTR inh, MazEF act)
Cc1cccc(Cn2cc(COC(=O)N3CCOCC3)nn2)c1	none (no result: BJeLR lethal, PrP UTR inh, MazEF act)
CC(C)c1ccc(NC(=O)C2CCCN(S(=O)(=O)c3ccc4c(c3)C(C)(C)C(=O)N4C)C2)cc1 (stereo not drawn)	PrPC surface inh 79 | PrPC TRFRET cf 73 | LD9 tox inactive
CCCCCNC(=O)C(C#N)c1nc2ccccc2nc1N1CCCC1 (stereo not drawn)	none (no result: PrPC surface inh)
C=CCNC(=O)c1ccc(Cn2c(=S)[nH]c3cc4c(cc3c2=O)OCO4)cc1	PrPC surface inh 54.4 | PrPC TRFRET cf 35.3 | LD9 tox inactive
O=Cc1s/c(=N\S(=O)(=O)c2ccccc2)n(CCCCl)c1Cl	PrPC surface inh 75.8 | PrPC TRFRET cf 95.5 | LD9 tox 89.7
Nc1nc2ncccc2cc1C(=O)c1c[nH]c2ccccc12	none (no result: BJeLR lethal, PrP UTR inh, MazEF act)
CC(C)(C)C(=O)NNC(=O)COc1ccc2ccccc2c1Br	PrPC surface inh 72.3 | PrPC TRFRET cf 70.9 | LD9 tox inactive
COC(=O)C1CCCN(C(=O)C2CCN(S(=O)(=O)c3cccc4cccnc34)CC2)C1 (stereo not drawn)	none (no result: BJeLR lethal, PrP UTR inh, MazEF act)
Cc1nn(C)cc1CN(C)C(=O)c1cc(-c2ccccc2)nc2ccc(Br)cc12	PrPC surface inh 68.3 | PrPC TRFRET cf 80.6 | LD9 tox inactive
